Most compounds without a hit are left out; they make up all but 5.7% or so of the library.
HT1080 IDH1KD tx: kills HT-1080 cells with IDH1 knockdown. HT-1080 IDH1 knockdown viability, ATP luminescence, 48 h. Potency, µM (doses to about 46.1 µM), for inactives: at the highest dose activity, negative = toxicity, hits mostly cytotoxic. actives 2% (n = 360,000). AID 686971;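 also: 0% = DMSO wells and -100% = cell-free medium wells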
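Cytotoxicity counter-line: IDH1KD HT-1080, 48 h, CellTiter-Glo. Curves classed by r2, magnitude and activity.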
KB-3-1 tox: kills parental KB-3-1 adenocarcinoma cells; KB-3-1 viability, CellTiter-Glo ATP luminescence, 72 h; Potency, µM (highest dose often 46.1 µM), hits mostly cytotoxic; actives 1.4% (n = 400,000); AID 1347075; also: nearly all actives have a fitted effect of over 60% in size
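KB-3-1 parental drug-naive adenocarcinoma cells in DMEM/10% FBS, incubated 72 h at 37 C with pin-transferred compounds across a concentration series. Viability by CellTiter-Glo luminescence; concentration-response curves fitted after normalization.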
HT1080-NT tox: kills 2HG-producing HT-1080-NT fibrosarcoma cells | actives 1.6% (n = 360,000) | HT-1080-NT fibrosarcoma viability, CellTiter-Glo ATP luminescence, 48 h | Potency, µM (titrated, usually from 46.1 µM), for the others: at the top dose activity, negative = less viability, most hits filed as cytotoxic;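 also: NT is the 2HG producing partner of a matched IDH1 knockdown line; 0% = DMSO-treated cells and -100% = media-only wells without cells; nearly all actives have a fitted effect of over 55% in size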
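750 cells/well, RPMI + 5% FBS; 2 h settle, compound pin-transfer, 48 h at 37 degrees C. CellTiter-Glo 10 min RT, luminescence. Normalized to DMSO and media-only wells.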
KB-V1 cytotox: KB-V1 MDR subline cytotoxicity. actives 3.4% (n = 400,000). Potency, µM (series often up to 46.1 µM), most hits filed as cytotoxic. KB-V1 MDR cells viability, CellTiter-Glo, 72 h; also: nearly all actives have a fitted effect of over 60% in size
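Following 72 h at 37 degrees C with compound, KB-V1 cell viability was read by CellTiter-Glo luminescence, medium being phenol-red-free DMEM plus 10% FBS; concentration-response parameters came from normalized, curve-fitted qHTS data.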
An asterisk follows results filed as active; i = inactive; ? = inconclusive; / = no result shown; ! = repeats disagree. Calls follow the shape of the dose curve; as a rule, active = well fitted curve in the direction sought with a large enough effect; inconclusive = small, poorly fitted or top-dose-only effect, or another doubt; inactive = no such curve, though single readings can be large; an effect the other way counts as inactive or inconclusive. Unless noted, % is scaled to controls: 0 for no effect and ±100 for the full control effect; potency is read from the fitted curve at half-maximal effect.

SMILES	HT1080 IDH1KD tx	KB-3-1 tox	HT1080-NT tox	KB-V1 cytotox
Cc1ccccc1NC(=O)CCl	-1%	21µM*	-11%	i
CCCNC(=O)c1cc2c(c(-c3cccc(-c4cc5ccccc5o4)c3)n1)[C@H](CCO)N(C(=O)NC(C)C)C2	?	i	?	?
Cc1nn(Cc2ccccc2Cl)c(C)c1C(=O)Nc1nnc(C2CC2)s1	2.5µM*	i	?	i
Cn1c(NN=O)nc2ccccc21	4.6µM*	?	?	i
O=C(CNC(=O)OCc1ccccc1)Nc1ccc(Br)cc1C(=O)c1ccccc1Cl	?	?	-29%	8.2µM*
CCN(CC)C(=O)c1ccc2c(c1)C1C(Cl)C(Sc3ccccc3[N+](=O)[O-])CC1C(C(=O)O)N2 (stereo not given)	-14%	2.6µM*	-16%	i
C[C@]12CCC(=O)C[C@H]1CC[C@@H]1[C@@H]2CC[C@]2(C)C(=O)CC[C@@H]12	9%	i	5%	i
N#Cc1ccc(NC(=S)N2Cc3ccccc3-n3nncc3C2)cc1	-7%	i	-4%	i
Cc1nn(-c2nc3ccccc3s2)c(C)c1Oc1ccccc1O	13µM*	i	13µM*	i
C[C@]12CC[C@H]3[C@@H](CCC4=CC(=O)CC[C@@]43C)[C@@H]1CC[C@@H]2C(=O)CO	-23%	?	?	8.2µM*
Cc1cc(C)cc(-n2c(/C=C/c3cccc(F)c3)nc3ccccc3c2=O)c1	/	i	/	?
S=C(NCc1ccccc1)NCC1COc2ccccc2O1 (stereo not given)	?	?	?	i
CCCCCCCCN1C(=O)[C@H](CC(=O)NCCc2ccccc2OC)C[C@@]2(C(=O)OC)CCCCC=C12	?	i	?	?
Cc1ccc(-n2c(/C=C/c3cc(Br)cs3)nc3ccccc3c2=O)cc1	/	i	/	i
CCCC12CN3CC(C)(CN(C1)C3c1ccccn1)C2=O (stereo not given)	/	i	/	i
Clc1cc(Cl)c(-c2cc(Cl)c(Cl)cc2Cl)cc1Cl	2%	i	-18%	i
Cc1ccc(Cn2cc(C=O)c3ccccc32)cc1	-20%	?	-24%	?
CCOC(=O)Cc1csc(NC(=O)c2c(O)c3ccccc3n(CCC(C)C)c2=O)n1	3%	?	11%	8.2µM*
CCc1ccc(OCC(=O)N2CCN(CCc3ccccn3)CC2)cc1	/	i	/	i
C[C@]12CCC3C(CCC4=CC(O)CC[C@@]43/C=N/O)C1(O)CCC2C1=CC(=O)OC1 (stereo not given in full)	0.82µM*	0.29µM*	3.3µM*	0.65µM*
Cc1cccc(-n2c(/C=C/c3ccc([N+](=O)[O-])o3)nc3ccccc3c2=O)c1	?	10µM*	5%	10µM*
O=[N+]([O-])c1ccc(N2CCCC2)cc1N/N=C1\CN2CCC1CC2	23%	i	14%	21µM*
Cc1c(C(=O)C(=O)N2CCC3(CC2)OCCO3)c2ccccc2n1C	21%	i	5%	i
O=C(Cc1ccccc1)OCCN1CCOCC1	2%	i	-3%	i
NCCc1nc2ccccc2s1	-2%	i	-7%	?
SMILES	HT1080 IDH1KD tx	KB-3-1 tox	HT1080-NT tox	KB-V1 cytotox
Cc1ccc(C(=O)CN2CCOCC2)cc1	/	i	/	i
Fc1ccc(C(OCCN2CCCC2)c2ccc(Br)cc2)cc1 (stereo not given)	16µM*	i	16µM*	?
CCC(CO)Nc1ccc([N+](=O)[O-])c2cccnc12 (stereo not given)	-4%	?	-7%	18µM*
CC12CCC3C(CCC4(O)CC(O)CCC34C=NO)C1(O)CCC2C1=COC(=O)C1 (stereo not given)	0.58µM*	0.37µM*	0.82µM*	?
CN1CCc2cc3c(c4c2C1Cc1ccccc1-4)OCO3 (stereo not given)	-11%	i	-1%	i
COc1cc2c(c(OC)c1OC)-c1ccc(O)c(=O)cc1[C@@H](NC(C)=O)CC2	5.2µM*	?	6.5µM*	?
CCOC(C(=O)OCCCN(CC)CC)(c1ccccc1)c1ccccc1	-13%	i	-13%	i
N/C(=N\N=C/c1ccc(-c2ccc(O)c(C(=O)O)c2)o1)N[N+](=O)[O-]	4%	i	5%	?
CN(C)c1ccc(-[n+]2c(-c3ccccc3)cc(-c3ccccc3)cc2-c2ccccc2)cc1	2.6µM*	0.65µM*	10µM*	21µM*
Cc1ccc(N=C(/N=C(\N)N[N+](=O)[O-])Nc2ccc(C)cc2)cc1	-13%	i	-9%	?
COC1CCC(OC2CC(C3(C)CCC4(CC(O)C(C)C(C(C)/C=C(\C)C(=O)C(C)CC(C)C(=O)O)O4)O3)OC3(OC(C4OC(O)(CO)C(C)CC4C)CC3C)C2C)OC1C (stereo not given)	3.7µM*	?	13µM*	i
COC(=O)C1=C(c2cc3ccccc3s2)C[C@@H]2CC[C@H]1N2C(=O)NCC1CC1	-2%	i	3%	i
O=c1[nH]c(=S)n(C2CC2)c(O)c1/C=N/Nc1ccccc1	2.3µM*	i	?	i
Cc1ccc(-n2c(/C=C/c3cccc4ccccc34)nc3ccccc3c2=O)cc1	/	i	/	i
O=C(CCc1nc(C2=CCN(Cc3cccc(Cl)c3)CC2)no1)Nc1ccccc1F	/	i	/	i
COc1ccc(-n2nnnc2C(c2cccs2)N2CCC(n3c(=O)[nH]c4ccccc43)CC2)cc1 (stereo not given)	?	?	?	i
C[N+]12CCC(CC1)C(OC(=O)C(O)(c1ccccc1)c1ccccc1)C2 (stereo not given)	12%	i	?	i
CC(C)(C)OC(=O)COc1cc(OCC(=O)OC(C)(C)C)c2c(=O)cc(-c3ccccc3)oc2c1	?	i	?	21µM*
CC/C(=C\C=C\[C@@H]1C=C[C@@H]2CCC[C@H]2[C@@H]1C(=O)c1ccc[nH]1)[C@@H]1O[C@@H]([C@@H](C)C(=O)O)CC[C@@H]1C	8.2µM*	?	10µM*	?
COc1ccccc1N1CCN(CCc2c[nH]c3cc4c(cc23)OCO4)CC1	?	i	-9%	18µM*
O=c1[nH]c2ccccc2n1C1CCN(C(c2nnnn2-c2ccc3c(c2)OCCO3)C2CC2)CC1 (stereo not given)	?	?	?	i

From PubChem
